Source: PubChem BioAssay
TDP1 block – qHTS Assay for Inhibitors of Tyrosyl-DNA Phosphodiesterase (TDP1). Tyrosyl-DNA phosphodiesterase 1 (Homo sapiens), Q9NUW8. recombinant TDP1, AlphaScreen DNA substrate cleavage. Potency, µM (highest dose often 130 µM), without a hit: at the highest dose activity change, negative = inhibition, actives largely listed as inhibitors. hit rate 0.28% among 350,000. AID 485290, 2010; further: potency means the concentration at half of the fitted maximal effect; nearly all actives have a fitted effect of over 40% in size
Target sequence (Q9NUW8 whole entry, looked up): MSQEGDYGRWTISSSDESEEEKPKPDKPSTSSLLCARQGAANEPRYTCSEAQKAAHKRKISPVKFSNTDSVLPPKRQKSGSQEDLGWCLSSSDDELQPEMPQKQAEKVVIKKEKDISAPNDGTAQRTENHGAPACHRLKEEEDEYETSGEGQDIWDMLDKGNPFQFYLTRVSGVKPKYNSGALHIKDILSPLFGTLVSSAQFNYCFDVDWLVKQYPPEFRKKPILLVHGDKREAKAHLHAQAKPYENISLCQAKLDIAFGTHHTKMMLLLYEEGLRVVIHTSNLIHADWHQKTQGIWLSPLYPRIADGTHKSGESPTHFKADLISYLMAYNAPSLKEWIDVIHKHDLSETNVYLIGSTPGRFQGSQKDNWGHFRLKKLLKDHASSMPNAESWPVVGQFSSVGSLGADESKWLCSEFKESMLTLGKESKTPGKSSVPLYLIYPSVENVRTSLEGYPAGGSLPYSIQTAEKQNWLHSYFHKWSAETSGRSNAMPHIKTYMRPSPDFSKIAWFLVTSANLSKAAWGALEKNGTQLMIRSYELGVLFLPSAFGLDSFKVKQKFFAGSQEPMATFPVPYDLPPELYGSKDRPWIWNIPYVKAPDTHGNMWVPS
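Tdp1 1 nM final; 15 min RT w/ cpd; substrate 15 nM, 5 min; beads 10 ug/ml, 10 min; AlphaScreen read. Neg ctrl: no enzyme.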
ELG1 DNA repair – qHTS screen for small molecules that inhibit ELG1-dependent DNA repair in human embryonic kidney (HEK293T) cells expressing luciferase-tagged ELG1. Potency, µM (doses to about 46.1 µM), for inactives: at the highest dose activity change, negative = inhibition, hits mostly inhibitors. HEK293T ELG1-luciferase reporter, luminescence, 16 h; DNA damage induced by 5-fluorouridine. hit rate 2.3% among 330,000; further: potency means the concentration at half of the fitted maximal effect; nearly all actives have a fitted effect of over 55% in size
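HEK293T cells expressing luciferase-tagged ELG1 (2,000/well) received 5-Fluorouridine plus compound or DMSO for 16 hr at 37 °C. Luciferase was read by ONE-Glo luminescence after 30 min at room temperature.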
DT40 TDP1 CPT – qHTS for Inhibitors of human tyrosyl-DNA phosphodiesterase 1 (TDP1): qHTS in cells in presence of CPT. chicken DT40 Tdp1-/-;hTDP1 cells + 20 nM CPT, ATP luminescence, 48 h. hit rate 12% among 420,000. Potency, µM (highest dose often 46.2 µM), for the others: at the highest dose activity change, negative = growth inhibition, most hits filed as inhibitors; further: potency means the concentration at half of the fitted maximal effect; nearly all actives have a fitted effect of over 55% in size
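Chicken DT40 Tdp1-/- cells stably complemented with human TDP1 were seeded at 400 cells/well in medium containing 20 nM camptothecin, exposed to pin-transferred compounds, and grown at 37 °C for at least 48 hr. Viability was read as ATP luminescence.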
Giardia killer – Small Molecules that selectively kill Giardia lamblia: qHTS; Giardia lamblia trophozoite viability; activity change, % at 7.66 µM, hits read low; hit rate 0.15% among 340,000; AID 540267, 2011; in the data active means activity change below about -80%; inconclusive means between about -30% and that limit;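 further: parasites exposed to compound for two days anaerobically before the ATP read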
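Compounds were tested on trophozoites seeded at 100 cells/well and held 48 hrs at 37 deg C anaerobically. An ATP-based luminescent kit measured the remaining live cells.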
TDP1 cell noCPT – qHTS for Inhibitors of human tyrosyl-DNA phosphodiesterase 1 (TDP1): qHTS in cells in absence of CPT. DT40 Tdp1-/- hTDP1 cells, no CPT, ATP luminescence, 48 h. Potency, µM (doses to about 46.2 µM), without a hit: top-dose activity change, negative = growth inhibition, hits mostly inhibitors. hit rate 15% among 420,000. AID 686978, 2013; further: potency means the concentration at half of the fitted maximal effect; nearly all actives have a fitted effect of over 55% in size
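A cellular qHTS used chicken DT40 cells lacking endogenous Tdp1 but carrying stably transfected human TDP1. Compounds were applied without camptothecin, and cell growth kinetics were judged by ATP-dependent luminescence after ≥48 hr.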
IL1B secr inh – qHTS for Inhibitors of Inflammasome Signaling: IL-1-beta AlphaLISA Primary Screen | activity change, % at 57.5 µM | hit rate 4.7% among 360,000 | AID 743279, 2014 | THP-1 LPS/ATP IL-1B secretion, AlphaLISA, 16 h; stronger effect = lower value; in the data active means activity change below about -50%; inconclusive means mostly about -30% to -49%
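Secreted IL-1B measured by AlphaLISA bead assay after 16 h compound exposure of THP-1 cells; compounds (final up to 57.5 uM) added 1 h before LPS (250 ng/mL) and ATP (1.25 mM) stimulation; lower signal means less secretion.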
An asterisk follows results filed as active; ? = inconclusive; · = no result shown; [ ] = dose if it differs, or a comment. Hits are enriched below; roughly 19% of the tested compounds scored in any of these assays. Unless noted, the call rests on the fitted dose curve; in most records, active means well fitted curve in the direction sought with a large enough effect; inconclusive means small, poorly fitted or top-dose-only effect, or another doubt; inactive means no such curve, though single readings can be large; an effect the other way counts as inactive or inconclusive. On the % scale 0 is the no-effect control and ±100 the full control effect.

SMILES	TDP1 block	ELG1 DNA repair	DT40 TDP1 CPT	Giardia killer	TDP1 cell noCPT	IL1B secr inh
O=C(/C=C/c1cccc(Cl)c1)NNC(=O)c1ccncc1	2%	-2%	-4%	5	11%	48
Cc1csc(NC(=O)c2nc(-c3ccccc3)n(-c3ccccc3)n2)n1	4%	15µM*	?	3	?	?
Cc1cccc(OCC(=O)Nc2ccc3c(c2)OCO3)c1C	2%	1%	-29%	7	?	4
CC1=CC(=O)c2ccccc2C1=O	6%	12%	8.2µM*	11	4.6µM*	21
COCCCNC(=O)c1oc2ccc(S(=O)(=O)N(C)C3CCCCC3)cc2c1C	3%	-29%	?	7	?	-8
CC(=O)c1ccc(NC(=O)c2ccc(C)c(S(=O)(=O)N3CCOCC3)c2)cc1	3%	?	1%	6	?	20
N#CCCn1c(=O)cnc2cnc(N3CCNCC3)nc21	·	·	11%	·	-6%	·
CC1CCCN(S(=O)(=O)c2ccc(N3CCCCS3(=O)=O)cc2)C1 (configuration not stated)	1%	·	-21%	·	-28%	·
Cc1ccc(-n2ncc3c2CC(C)(C)CC3NC(=O)c2ccccn2)cc1 (configuration not stated)	1%	?	?	0	?	-81*
COC(=O)c1[nH]c2c(c1C)C(=O)CC(c1cccc(OC)c1)C2 (configuration not stated)	·	-18%	1.5µM*	-4	1.3µM*	5
CCOc1ccccc1NC(=S)Nn1cnnc1	7%	-1%	?	-1	?	-8
COc1ccc(Cc2c(-c3ccco3)nc3c(C)cc(Br)cn23)c(C)c1	·	·	2.9µM*	·	2.3µM*	2
O=C(NC(Cc1ccccc1)C(=O)O)/C(=C\c1ccc(Cl)cc1)NC(=O)c1ccco1 (configuration not stated)	5%	0%	-14%	-15	-4%	9
O=C(NCc1ccc(N2CCCC2=O)cc1)c1ccc(F)cc1	4%	-3%	2%	-22	2%	33
CC(/C=N/NC(=O)c1ccccc1C)=C\c1ccccc1	·	·	?	-13	?	-10
CCc1nc2c(OCC3CCCCC3)cccn2c1N(C)C(=O)c1ccc(OC)cc1	·	·	18µM*	·	18µM*	·
N#Cc1ccccc1S(=O)(=O)N1CCN(c2nc(-c3cccs3)nc3ccccc23)CC1	-2%	·	16µM*	10	7.9µM*	·
CC(C)CCn1c(=O)c2sccc2n2c(CCCC(=O)NCCc3ccccc3)nnc12	3%	·	15µM*	·	15µM*	·
NC(c1csc(Nc2cnccn2)n1)c1ccccc1Cl (configuration not stated)	·	·	?	·	?	21
CC(=O)N1N=C(c2ccc(Cl)cc2)CC1c1ccco1 (configuration not stated)	·	?	16µM*	-15	?	-10
COc1ccc(COC(=O)c2ccc(C)c(S(=O)(=O)N3CCOCC3)c2)cc1F	-12%	18µM*	-24%	-20	-29%	?
CCN(CC)CCN(C(=O)c1ccc(CN2CCCCC2)o1)C(C(=O)NC1CCCCC1)c1ccc(F)cc1 (configuration not stated)	6%	206%	?	6	?	-7
Cc1nc2ccc(NS(=O)(=O)c3c(F)cc(F)cc3Br)cc2s1	2%	-11%	?	-2	6.5µM*	27
O=C(CCCn1c(=S)[nH]c2ccccc2c1=O)NCCSCc1ccccc1	3%	-25%	23µM*	-2	?	-17
